Source: PubChem BioAssay (Paczesny and Yang Labs, IUPUI and University of Michigan)
This excerpt belongs to a sample that is enriched for hits.
ST2 inh: inhibitors of human ST2 (IL1RL1) binding to IL-33, primary screen, biochemical, AlphaLISA. Interleukin-1 receptor-like 1 (Homo sapiens), Q01638. AlphaLISA ST2-Fc/biotin-IL-33 interaction, 1 h. inhibition, % for hits at 17 µM. 78,000 tested, 2.3% active. AID 1259354, 2018; in the data active = inhibition above about 30%
Target sequence (Q01638 whole entry, looked up): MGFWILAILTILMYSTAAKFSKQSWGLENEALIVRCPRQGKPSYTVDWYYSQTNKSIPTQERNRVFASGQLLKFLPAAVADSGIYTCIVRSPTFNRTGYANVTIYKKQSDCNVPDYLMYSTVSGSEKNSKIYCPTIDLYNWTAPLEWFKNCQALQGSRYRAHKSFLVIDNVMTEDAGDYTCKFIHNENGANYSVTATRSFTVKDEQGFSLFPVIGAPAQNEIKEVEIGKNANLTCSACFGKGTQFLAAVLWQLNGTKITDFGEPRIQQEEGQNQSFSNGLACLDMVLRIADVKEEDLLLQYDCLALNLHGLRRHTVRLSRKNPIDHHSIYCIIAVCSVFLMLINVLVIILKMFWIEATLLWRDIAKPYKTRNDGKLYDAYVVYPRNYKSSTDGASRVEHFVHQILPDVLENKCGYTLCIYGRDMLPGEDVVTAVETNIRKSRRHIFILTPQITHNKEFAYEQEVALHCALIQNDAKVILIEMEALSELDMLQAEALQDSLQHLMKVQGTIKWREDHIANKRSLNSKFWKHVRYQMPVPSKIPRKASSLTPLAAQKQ
Active calls of the source: *; i = inactive.

SMILES	ST2 inh
Cc1c(N=Cc2ccccc2O)c(=O)n(-c2ccccc2)n1C	i
CN(C(=O)Cc1ccccc1)c1ccccc1	36%*
COc1ccc2c(=O)c(Oc3ccccc3)c(C(F)(F)F)oc2c1OC	i
O=[N+]([O-])c1cccc(C=Nc2ccccc2Cl)c1O	i
CC(=O)n1cc(C(C[N+](=O)[O-])SCCN)c2ccccc21 (stereo not drawn)	30%*
Cc1nc(C)c(C(=O)N(Cc2ccsc2)CC(C)C)o1	i
O=[N+]([O-])c1cccc([C@H]2NCC[C@@]3(O)CCCC[C@H]23)c1	i
COc1cc(C=O)ccc1OCCOc1ccc(Br)cc1Cl	i
CCN1CCN(c2nc3c(c(=O)n(C)c(=O)n3C)n2Cc2ccccc2)CC1	i
N#CCOc1nc(N2CCCCC2)nc(N2CCCCC2)n1	i
CC1=NN(c2ccccc2)C(=O)/C1=C/c1ccc(O)c(Cl)c1	i
COc1ccccc1N1CCN(Cc2cc(I)c(O)c(OC)c2)CC1	i
CCOc1ccc(S(=O)(=O)Nc2cc([N+](=O)[O-])ccc2OC)c2cccnc12	i
C=CCSc1nnc2c(n1)OC(c1ccncc1)N(C(C)=O)c1ccccc1-2 (stereo not drawn)	i
CC(CN1CCc2ccccc2C1)NC(=O)CS(C)(=O)=O (stereo not drawn)	i
CCc1ccc(-c2nc(CN3CCC(C(=O)NC4CCCCC4C)CC3)c(C)o2)cc1 (stereo not drawn)	i
CC(=O)Oc1ccc2c(=O)c(Oc3ccccc3)coc2c1	i
CC(=O)Nc1nc(C)c(-c2nc3ccc([N+](=O)[O-])cc3[nH]2)s1	i
COc1ccc(-c2cc(C(F)(F)F)nc(NC3CCCC3)n2)cc1	i
Cc1nc2ccccc2c2c1C(=O)N(c1ccc(C(N)=O)cc1)C2=O	i
CCCCC(CC)CNC(=O)c1ccc(Cn2c(=O)[nH]c3ccsc3c2=O)cc1 (stereo not drawn)	i
Cc1ccc(C2CC(c3ccc(F)cc3)=NN2c2ccccc2)o1 (stereo not drawn)	40%*
O=C1NC(=Nc2cccc([N+](=O)[O-])c2)SC1(CO)CO	i
Nc1nc(-c2ccc(-c3ccccc3CN3CCOCC3)cc2)cs1	34%*
CC(=O)N(CN1C(=O)c2ccccc2C1=O)c1cccc(C)c1	i
SMILES	ST2 inh
COc1ccc(-c2ncc(Cl)cn2)c2ccc(C)nc12	i
CCOC(=O)N1CCN(C2CCCN(C(=O)c3scc4c3CCCC4)C2)CC1 (stereo not drawn)	i
Cc1c(-c2ccc(F)cc2)[nH]c2ccc(CNC(=O)c3ccn[nH]3)cc12	i
OC(COc1ccc2c(c1)CCC2)CN1CCN(c2ccccn2)CC1 (stereo not drawn)	i
CC(=O)c1ccc(NC(=O)N[C@H]2C[C@@](O)(C(=O)N[C@@H](Cc3ccc(O)cc3)C(N)=O)C[C@@H](O)[C@@H]2O)cc1	i
CC(=O)N1CCc2nc(C)nc(N(C)CC(O)c3ccccc3)c2CC1 (stereo not drawn)	i
COc1cc(/C=C2\SC(N)=NC2=O)cc(OC)c1O	i
CC(=O)N(C1=C(N2CCCCC2)C(=O)c2ccccc2C1=O)c1cccc(Cl)c1	61%*
Cc1ccc(-n2nc3c(c2NC(=O)C(C)C)CSC3)cc1	i
CN(Cc1ccsc1)C(=O)c1ccc(-n2ccnc2)cc1	i
O=C(O)c1ccc(CNC[C@@H]2C[C@H]3C=C[C@@H]2C3)cc1	i
CN1C[C@@H](NC(=O)c2ccc3c(c2)OCO3)C[C@H]1c1nc(-c2cccnc2)no1	i
COc1ccc(C2(C(=O)N3CCCC(O)(CO)C3)CC2)cc1 (stereo not drawn)	i
Cc1ccc(-c2csc(=Nc3ccccc3)n2CCCN(C)C)cc1	42%*
CC(=O)N1c2c(cc(Br)cc2S(=O)(=O)N2CCC3(CC2)OCCO3)CC1C (stereo not drawn)	i
Cc1[nH]c2ccccc2c1CC(=O)N1Cc2cnc(CC(C)C)nc2C1	i
Cc1cccn2c(=O)c(C=Nc3ccccc3)c(NCc3ccco3)nc12	i
Cc1nnc(-c2ccccc2-c2cc(F)cc3c2OC(CN)C3)s1 (stereo not drawn)	i
O=C(CN1C(=O)/C(=C\c2ccc(Cl)cc2)Sc2ccccc21)N1CCCCC1	41%*
Oc1ccccc1-c1nc2ccccc2[nH]1	i
COc1ccc(C2CC(c3ccccc3)=NN2C(=O)c2ccc(F)cc2)cc1 (stereo not drawn)	i
CCN(CC)C(=O)c1oc2ccc(S(=O)(=O)N(CC)CC)cc2c1C	i
O=[N+]([O-])c1ccccc1Oc1ccccc1	30%*
CCN1CCN(c2nc3c(c(=O)[nH]c(=O)n3C)n2CCSc2ncccn2)CC1	i
CCc1nc(C)c(C(=O)N2CCCC(c3nc(-c4ccccc4)no3)C2)o1 (stereo not drawn)	i
SMILES	ST2 inh
COc1ccccc1CNc1ccc2c(c1)ncn2C1CCCCC1	33%*
CC(=O)N1c2c(cc(Br)cc2S(=O)(=O)Nc2cccc(Cl)c2C)CC1C (stereo not drawn)	i
CC(C)NC(=O)CCS(=O)(=O)c1cccc2nonc12	i
CC(C)(C)c1ccccc1OCC(O)CN1CCN(Cc2ccc3c(c2)OCO3)CC1 (stereo not drawn)	97%*
NS(=O)(=O)c1ccc(N=Cc2ccc(Br)cc2)cc1	i
O=C(C1CCN(c2ccc(-c3ccc(Br)s3)nn2)CC1)N1CCOCC1	i
CN1C[C@@H](NC(=O)CC(C)(C)C)C[C@H]1c1nc(-c2cnccn2)no1	34%*
O=C(Cn1nc(-c2ccccc2)ccc1=O)NCCN1CCC(Cc2ccccc2)CC1	i
O=C(c1ccccc1Cl)N1CCN(c2ccccc2)CC1	i
COc1ccc(-c2csc(/C(C#N)=C/c3cccc(F)c3)n2)cc1	43%*
Nc1n[nH]c(CCCc2nc(N)n[nH]2)n1	i
CCSc1nnc2c(n1)OC=Nc1ccccc1-2	i
CNC(=O)c1ccc(CNC(=O)c2cccc(-c3ccccc3OC)c2)o1	i
CC(=O)Nc1sc2c(c1C#N)CCC2	i
Cc1ccc(CN2C[C@H](O)C[C@H]2c2nc(-c3cccc([N+](=O)[O-])c3)no2)cc1	i
O=C(C1CCc2ccccc2O1)N1CCC(Cn2cc(C3CC3)nn2)CC1 (stereo not drawn)	i
COc1ccc(S(=O)(=O)NCC(C)C)cc1OC	i
CCOc1ccc(C(=O)Nc2ccc(Nc3nc(C)cc(Nc4ccc(OC)cc4)n3)cc2)cc1	30%*
COC(=O)c1ccc(NS(=O)(=O)c2c(C)noc2C)cc1	i
COc1ccc2c(c1)OC(C)CN(CC(=O)NCC(c1ccncc1)N1CCOCC1)C2 (stereo not drawn)	i
Cc1ccc(O)c(CN2CCC(c3cc(C(C)C)n[nH]3)CC2)n1	i
CCN(CC)c1ccc(/C=C2\N=C(SC)SC2=O)cc1	63%*
O=C(O)c1ccc(O)c(C=Nc2cccc(-c3nc4ccccc4o3)c2)c1	i
COc1ccc(C(=O)N[C@H]2CO[C@H]3[C@@H]2OC[C@@H]3Nc2nccc(-c3cccc(C#N)c3)n2)cc1	i
CCN1CCN(C(=O)C2c3cc(OC)c(OC)cc3C(=O)N(C)C2c2cccs2)CC1 (stereo not drawn)	i
SMILES	ST2 inh
O=C1NC(=Nc2ccccc2)SC1(CO)CO	i
N#C/C(=C/c1ccc(Br)cc1)c1nc(-c2cccs2)cs1	40%*
O=C1CCC(=O)N(O)CCCCCNC(=O)CCC(=O)N(O)CCOCCNC(=O)CCC(=O)N(O)CCCCCN1	i
COc1cc(NC(=O)/C=C/c2ccccc2)c2ncccc2c1	35%*
CC(C)Sc1oc(-c2cccs2)nc1S(=O)(=O)c1ccc(F)cc1	i
Cc1noc([C@@H]2C[C@H](NC(=O)c3ccco3)CN2C)n1	i
COc1ccc(N2CCN(C(=O)c3cc4cc5ccc(OC)cc5nc4s3)CC2)cc1	i
COc1ccc(-c2cnn(-c3ccccc3)c2N)cc1OC	i
